Drawing on PubChem BioAssay (Tox21), this text covers Potency and outcome for 8 molecules.

Assay [1] addresses Estrogen receptor beta (Homo sapiens) (UniProt Q92731). Kind of assay: qHTS assay to identify small molecule antagonists of the estrogen receptor beta (ER-beta) signaling pathway (AID 1259378; active means well fitted inhibition curve with a large enough effect in the signal ratio in the repeat runs, not every such curve was filed as active; the % refers to the signal ratio). In short, it runs like this:
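ER-beta-UAS-bla HEK293T cells in 2% charcoal-stripped FBS medium treated with compound plus 1nM final 17-beta-estradiol for 16 hr at 37C. Beta-lactamase reporter read by FRET substrate fluorescence after 2 hours at room temperature.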

A short description of assay [2]: qHTS assay to identify small molecule agonists of the androgen receptor (AR) signaling pathway in the presence of an antagonist - cell viability counter screen (AID 1259379). Further: nearly all actives have a fitted effect of over 25% in size. Further: potency means the concentration at half of the fitted maximal effect. The gist of the method:
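Seed MDA-kb2 at 3,000 cells/well; incubate 5 hr, 37C, 0% CO2. Add nilutamide to 3.0uM final, then pin compounds at 15 concentrations. Incubate 16 hr. Add CellTiter-Fluor at 15 hr, read fluorescence after 1 hr.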

The nature of assay [3]: qHTS assay to identify small molecule antagonists of the estrogen receptor beta (ER-beta) signaling pathway - cell viability counter screen (AID 1259382). Further: series mostly up to about 92 µM; nearly all actives have a fitted effect of over 55% in size. In short, it runs like this:
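In this multiplexed counter screen, cells were seeded at 2,000 per well in medium with 2% charcoal-stripped FBS and incubated 6 hr before compound and 1nM final E2 were added. Sixteen hours later, ATP-based luminescence reported viability.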

Assay [4] in a line: qHTS assay to identify small molecule agonists of the estrogen receptor alpha (ER-alpha) signaling pathway in the presence of an antagonist - cell viability counter screen (AID 1259386).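 Further: cells exposed to compounds for 22 h at 37 °C before the viability read; nearly all actives have a fitted effect of over 30% in size.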 Further: potency means the concentration at half of the fitted maximal effect. In short, it runs like this: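 Viability counter screen using VM7Luc4E2 (full-length ER-alpha, four ERE-luciferase). The cells were treated with compounds alongside ICI-182,780 10.0nM for 22hr, and live-cell protease fluorescence was quantified with CellTiter-Fluor.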
For orientation: qHTS replaces the single test concentration by a dilution series.

For assay [5], the target named is Progesterone receptor (Homo sapiens) (UniProt P06401). The assay can be described thus: qHTS assay to identify small molecule agonists of the progesterone receptor (PR) signaling pathway (AID 1346784; calls by dose curve; further: nearly all actives have a fitted effect of over 30% in size). In short, it runs like this: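 Using charcoal-stripped serum (2%) to limit endogenous steroids, PR-UAS-bla HEK 293T cells received compounds for 16 hr at 37C after 6 hr plating; beta-lactamase FRET fluorescence was recorded following 2 hr substrate loading at room temperature.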
Progesterone receptor (Homo sapiens), sequence (P06401 whole entry, looked up): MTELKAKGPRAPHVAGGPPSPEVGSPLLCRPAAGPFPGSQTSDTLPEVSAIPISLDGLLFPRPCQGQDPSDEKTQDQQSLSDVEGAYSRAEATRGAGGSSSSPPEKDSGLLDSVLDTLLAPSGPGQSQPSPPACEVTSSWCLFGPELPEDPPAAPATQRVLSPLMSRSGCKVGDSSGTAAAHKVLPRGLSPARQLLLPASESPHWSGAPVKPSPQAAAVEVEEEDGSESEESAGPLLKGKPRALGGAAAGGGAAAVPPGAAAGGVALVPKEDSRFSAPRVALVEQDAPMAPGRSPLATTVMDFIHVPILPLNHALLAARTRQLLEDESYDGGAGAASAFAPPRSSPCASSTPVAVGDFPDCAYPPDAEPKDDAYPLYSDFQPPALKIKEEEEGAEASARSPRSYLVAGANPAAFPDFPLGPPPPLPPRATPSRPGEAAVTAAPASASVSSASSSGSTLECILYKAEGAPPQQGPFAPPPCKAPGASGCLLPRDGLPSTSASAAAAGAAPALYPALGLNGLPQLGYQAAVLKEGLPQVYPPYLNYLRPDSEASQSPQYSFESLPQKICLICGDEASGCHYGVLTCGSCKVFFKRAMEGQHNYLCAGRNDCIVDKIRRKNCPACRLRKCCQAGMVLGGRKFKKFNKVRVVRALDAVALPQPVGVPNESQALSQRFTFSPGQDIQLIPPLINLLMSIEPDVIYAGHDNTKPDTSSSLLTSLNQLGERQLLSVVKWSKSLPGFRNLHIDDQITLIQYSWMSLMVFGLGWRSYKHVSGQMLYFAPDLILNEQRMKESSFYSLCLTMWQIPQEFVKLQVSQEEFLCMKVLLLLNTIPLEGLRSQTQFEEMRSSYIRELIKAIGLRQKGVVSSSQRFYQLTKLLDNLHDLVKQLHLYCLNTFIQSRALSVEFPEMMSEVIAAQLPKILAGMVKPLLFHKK

For assay [6] the target is unchanged. The assay can be described thus: qHTS assay to identify small molecule antagonists of the progesterone receptor (PR) signaling pathway (AID 1346795; active means well fitted inhibition curve with a large enough effect in the signal ratio in the repeat runs, not every such curve was filed as active; the % refers to the signal ratio). The gist of the method: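 Inhibition of R5020-induced (1 nM final) beta-lactamase reporter signal in PR-UAS-bla HEK293T cells was scored by FRET fluorescence after overnight (16 hr) compound treatment.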
A short description of assay [7]: qHTS assay to identify small molecule antagonists of the progesterone receptor (PR) signaling pathway - cell viability counter screen (AID 1346798). Further: nearly all actives have a fitted effect of over 50% in size. Further: potency means the concentration at half of the fitted maximal effect. The gist of the method:
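ATP content as viability readout: CellTiter-Glo luminescence, 30 min room temperature, in PR-UAS-bla HEK293T cells after 16 hr compound/R5020 treatment at 37C and 5% CO2.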

Assay [8] in a line: qHTS assay to identify small molecule agonists of the progesterone receptor (PR) signaling pathway - cell viability counter screen (AID 1346799; calls by dose curve; further: nearly all actives have a fitted effect of over 45% in size). In short, it runs like this:
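Cytotoxicity in PR-bla HEK293T cells: 16 h compound, 37C; CellTiter-Glo added post-FRET read; luminescence after 30 min RT.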

Assay [9] can be described thus: qHTS assay to identify small molecule antagonists of the TGF-beta/Smad signaling pathway - cell viability counter screen (AID 1346824). Further: nearly all actives have a fitted effect of over 50% in size. The gist of the method:
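SBE-bla HEK 293T cells, incubated overnight, then compound plus 0.25 ng/mL TGF-beta1 (stock added) for 5 hr at 37 C. Viability was read in the same wells by CellTiter-Glo luminescence after 30 min at room temperature.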

The nature of assay [10]: qHTS assay to identify small molecule agonists of the TGF-beta/Smad signaling pathway - cell viability counter screen (AID 1346829). Further: top concentration of the series differs between compounds; nearly all actives have a fitted effect of over 45% in size. The gist of the method:
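HEK 293T SBE-bla line, 5 hr compound exposure at 37 C, multiplexed CellTiter-Glo viability read by luminescence.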

The nature of assay [11]: qHTS assay to identify small molecule agonists of the TGF-beta/Smad signaling pathway (AID 1346859; active means well fitted activation curve with a large enough effect in the signal ratio in the repeat runs, not every such curve was filed as active; the % refers to the signal ratio; further: series mostly up to about 77 µM). The gist of the method: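 Stable Smad binding element-beta-lactamase HEK 293T cells; 5 hr compound exposure at 37 C under 5% CO2; 2 hr room-temperature substrate step; fluorescence excited at 405 nm, collected at 460 nm and 530 nm.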
Assay [12] has as its target Thyrotropin-releasing hormone receptor (Homo sapiens) (UniProt P34981). Kind of assay: qHTS assay to identify small molecule antagonists of the thyrotropin-releasing hormone receptor (TRHR) signaling pathway (AID 1346877; active means well fitted inhibition curve with a large enough effect in the repeat runs, not every such curve was filed as active; further: series mostly up to about 51 µM). In short, it runs like this: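 Following an 18 h incubation at 37 °C and a 2 h calcium dye load, TRHR-HEK293 cells were exposed to compound (5 min, room temperature) and challenged with TRH, 1 nM final.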

The target is the same in assay [13]. The assay can be described thus: qHTS assay to identify small molecule agonists of the thyrotropin-releasing hormone receptor (TRHR) signaling pathway (AID 1346891; calls by dose curve;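 further: HEK293 cells expressing TRHR with calcium dye readout; series mostly up to about 58 µM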). In short, it runs like this: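 In 1536-format, 1500 TRHR-Hek293 cells per well grew 18 h, took up calcium dye for 2 h at 37 °C, received compound, and were read kinetically; 15-point titrations, triplicates.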

Assay [14] can be described thus: Human pregnane X receptor (PXR) small molecule agonists, qHTS cell viability counter screen (AID 1346977). Further: nearly all actives have a fitted effect of over 50% in size. Further: potency means the concentration at half of the fitted maximal effect. The gist of the method: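 Readout is CellTiter-Fluor fluorescence from PXR-Luc HepG2 cells. Plated cells rested 5hr, then were treated with compounds for 24hr at 37C and 5% CO2, with reagent present during the last hour.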
The target of assay [15] is Estrogen receptor (Homo sapiens) (UniProt P03372). Kind of assay: qHTS assay to identify small molecule agonists of the estrogen receptor alpha (ER-alpha) signaling pathway in the presence of an antagonist (AID 1259383; calls by dose curve; further: top concentration of the series differs between compounds; nearly all actives have a fitted effect of over 15% in size). In short, it runs like this: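 Stably transfected VM7Luc4E2 reporter cells, kept 5 days in charcoal-stripped serum, received ICI-182,780 at 10.0nM final before compound addition. Following 22hr incubation at 37C and 5% CO2, luciferase signal was read by luminescence.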
Estrogen receptor (Homo sapiens), sequence (P03372 whole entry, looked up): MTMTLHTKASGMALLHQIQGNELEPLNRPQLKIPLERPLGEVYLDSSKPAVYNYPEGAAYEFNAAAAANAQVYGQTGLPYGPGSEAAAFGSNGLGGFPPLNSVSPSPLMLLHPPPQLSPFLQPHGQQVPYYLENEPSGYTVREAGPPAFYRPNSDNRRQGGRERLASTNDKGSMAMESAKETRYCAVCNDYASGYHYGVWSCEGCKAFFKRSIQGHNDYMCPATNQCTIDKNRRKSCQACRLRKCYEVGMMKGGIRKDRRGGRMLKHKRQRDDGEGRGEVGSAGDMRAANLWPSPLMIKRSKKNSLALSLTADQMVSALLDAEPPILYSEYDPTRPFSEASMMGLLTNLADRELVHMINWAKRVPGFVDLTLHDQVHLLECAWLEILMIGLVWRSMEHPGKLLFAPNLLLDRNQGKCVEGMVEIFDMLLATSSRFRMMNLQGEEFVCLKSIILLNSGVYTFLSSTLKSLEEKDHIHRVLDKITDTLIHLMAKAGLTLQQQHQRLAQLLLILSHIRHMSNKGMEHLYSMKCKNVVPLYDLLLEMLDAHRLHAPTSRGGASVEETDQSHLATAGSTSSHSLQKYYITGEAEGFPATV

Assay [16] in a line: qHTS assay to identify small molecule agonists of the estrogen receptor beta (ER-beta) signaling pathway - cell viability counter screen (AID 1259380). Further: nearly all actives have a fitted effect of over 30% in size. Further: potency means the concentration at half of the fitted maximal effect. The gist of the method:
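CellTiter-Glo read, 30 min RT, same wells as bla assay; cells ER-beta-UAS-bla HEK293T; 16 hr compound, 37C; medium 2% charcoal-stripped FBS.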

Assay [17] is described as follows: qHTS assay to identify small molecule agonists or antagonists of the thyroid stimulating hormone receptor (TSHR) signaling pathway - wild type cell line counter screen (AID 1259384; calls by dose curve). The gist of the method:
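Wild-type Hek293 cells, 800/well, 18 h at 37C, then compound with Ro20-1724 for 30 min RT. cAMP by HTRF (cAMP-d2/anti-cAMP cryptate), 1 h RT, fluorescence read. 15 concentrations, triplicates.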

The target in assay [18] is Thyrotropin receptor (Homo sapiens) (UniProt P16473). The assay can be described thus: qHTS assay to identify small molecule antagonists of the thyroid stimulating hormone receptor (TSHR) signaling pathway (AID 1259385; calls by dose curve; further: nearly all actives have a fitted effect of over 20% in size; further: potency means the concentration at half of the fitted maximal effect). The gist of the method:
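TSHR-HEK293 cells (800/well) plated 18 h, then compounds with Ro20-1724 and TSH at 1.5 ng/mL final, 30 min at room temperature. cAMP quantified by HTRF (cAMP-d2/anti-cAMP-cryptate, 1 h); 15 concentrations in triplicate.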

The target of assay [19] is Androgen receptor (Homo sapiens) (UniProt P10275). The assay can be described thus: qHTS assay to identify small molecule agonists of the androgen receptor (AR) signaling pathway in the presence of an antagonist (AID 1259381; calls by dose curve; further: nearly all actives have a fitted effect of over 15% in size). The gist of the method:
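Test compounds at 15 concentrations were incubated for 16hr with MDA-kb2 reporter cells in presence of 3.0uM nilutamide (final). Signal: ONE-Glo luciferase luminescence.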

Several values for one entry are separate records, joined by “and”; a condition that tells them apart may be missing. Equal values may be shown once. Values without a mark were called inactive. Records with an inconclusive call do not appear. Activity calls are given as the source filed them. Unless noted, the call rests on the fitted dose curve; in most records, active means well fitted curve in the direction sought with a large enough effect in the repeat runs; inconclusive means weak or mixed curves; inactive means no such curve, though single readings can be large; an effect the other way counts as inactive or inconclusive.

Thyrotropin-releasing hormone receptor (Homo sapiens), sequence (P34981 whole entry, looked up): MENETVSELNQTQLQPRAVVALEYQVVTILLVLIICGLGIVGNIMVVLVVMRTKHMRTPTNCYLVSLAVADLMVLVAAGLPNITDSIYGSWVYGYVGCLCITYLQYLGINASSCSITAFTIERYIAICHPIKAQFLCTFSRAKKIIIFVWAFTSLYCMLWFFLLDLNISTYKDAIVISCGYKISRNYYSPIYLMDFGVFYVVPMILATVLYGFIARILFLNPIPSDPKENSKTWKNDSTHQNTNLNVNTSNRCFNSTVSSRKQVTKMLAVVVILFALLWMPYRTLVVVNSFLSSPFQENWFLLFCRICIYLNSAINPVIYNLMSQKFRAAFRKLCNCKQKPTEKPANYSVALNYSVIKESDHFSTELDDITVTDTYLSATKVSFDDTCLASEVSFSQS
Androgen receptor (Homo sapiens), sequence (P10275 whole entry, looked up): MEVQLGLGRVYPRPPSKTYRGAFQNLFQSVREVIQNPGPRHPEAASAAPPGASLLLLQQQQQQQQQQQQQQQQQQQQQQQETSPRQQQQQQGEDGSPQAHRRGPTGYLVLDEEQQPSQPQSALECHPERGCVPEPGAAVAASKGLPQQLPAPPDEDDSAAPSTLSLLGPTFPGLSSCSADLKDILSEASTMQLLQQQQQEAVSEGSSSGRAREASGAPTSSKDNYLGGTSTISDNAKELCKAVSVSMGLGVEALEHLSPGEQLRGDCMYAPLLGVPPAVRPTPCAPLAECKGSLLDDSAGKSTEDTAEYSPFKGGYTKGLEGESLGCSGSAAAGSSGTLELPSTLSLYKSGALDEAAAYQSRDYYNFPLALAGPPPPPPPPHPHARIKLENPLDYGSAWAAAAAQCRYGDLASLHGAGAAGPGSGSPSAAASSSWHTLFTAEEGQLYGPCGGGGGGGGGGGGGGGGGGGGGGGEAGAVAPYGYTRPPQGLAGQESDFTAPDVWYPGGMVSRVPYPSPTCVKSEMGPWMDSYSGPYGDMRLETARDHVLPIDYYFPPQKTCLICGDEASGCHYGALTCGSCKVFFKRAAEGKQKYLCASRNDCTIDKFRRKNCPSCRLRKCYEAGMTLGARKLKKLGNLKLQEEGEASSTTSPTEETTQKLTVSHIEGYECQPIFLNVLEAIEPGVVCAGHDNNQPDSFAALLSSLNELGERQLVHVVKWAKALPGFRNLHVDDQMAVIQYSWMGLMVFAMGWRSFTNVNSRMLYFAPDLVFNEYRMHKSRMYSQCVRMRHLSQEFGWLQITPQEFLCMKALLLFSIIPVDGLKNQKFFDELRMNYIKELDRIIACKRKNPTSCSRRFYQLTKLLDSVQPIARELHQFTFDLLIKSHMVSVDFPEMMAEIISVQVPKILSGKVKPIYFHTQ
Thyrotropin receptor (Homo sapiens), sequence (P16473 whole entry, looked up): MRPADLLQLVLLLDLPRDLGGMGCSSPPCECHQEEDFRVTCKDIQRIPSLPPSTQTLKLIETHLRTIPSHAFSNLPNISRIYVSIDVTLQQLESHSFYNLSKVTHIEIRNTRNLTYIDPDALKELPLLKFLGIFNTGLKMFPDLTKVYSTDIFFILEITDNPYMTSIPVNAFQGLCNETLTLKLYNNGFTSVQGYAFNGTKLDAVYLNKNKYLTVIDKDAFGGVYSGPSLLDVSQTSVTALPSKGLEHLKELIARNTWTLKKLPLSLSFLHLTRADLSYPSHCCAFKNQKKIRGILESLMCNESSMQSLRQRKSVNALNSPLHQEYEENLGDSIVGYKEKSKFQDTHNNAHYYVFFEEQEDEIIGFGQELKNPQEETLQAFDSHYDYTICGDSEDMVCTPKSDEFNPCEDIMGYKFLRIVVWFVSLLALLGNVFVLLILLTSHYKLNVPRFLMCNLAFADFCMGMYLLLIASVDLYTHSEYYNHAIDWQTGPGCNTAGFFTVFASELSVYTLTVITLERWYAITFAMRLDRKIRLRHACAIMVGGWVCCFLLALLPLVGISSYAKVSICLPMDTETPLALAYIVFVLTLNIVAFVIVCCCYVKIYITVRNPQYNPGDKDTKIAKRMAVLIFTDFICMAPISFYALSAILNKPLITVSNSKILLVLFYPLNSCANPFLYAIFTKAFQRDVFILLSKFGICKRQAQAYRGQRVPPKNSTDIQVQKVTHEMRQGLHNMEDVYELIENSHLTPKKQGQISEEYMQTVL
Estrogen receptor beta (Homo sapiens), sequence (Q92731 whole entry, looked up): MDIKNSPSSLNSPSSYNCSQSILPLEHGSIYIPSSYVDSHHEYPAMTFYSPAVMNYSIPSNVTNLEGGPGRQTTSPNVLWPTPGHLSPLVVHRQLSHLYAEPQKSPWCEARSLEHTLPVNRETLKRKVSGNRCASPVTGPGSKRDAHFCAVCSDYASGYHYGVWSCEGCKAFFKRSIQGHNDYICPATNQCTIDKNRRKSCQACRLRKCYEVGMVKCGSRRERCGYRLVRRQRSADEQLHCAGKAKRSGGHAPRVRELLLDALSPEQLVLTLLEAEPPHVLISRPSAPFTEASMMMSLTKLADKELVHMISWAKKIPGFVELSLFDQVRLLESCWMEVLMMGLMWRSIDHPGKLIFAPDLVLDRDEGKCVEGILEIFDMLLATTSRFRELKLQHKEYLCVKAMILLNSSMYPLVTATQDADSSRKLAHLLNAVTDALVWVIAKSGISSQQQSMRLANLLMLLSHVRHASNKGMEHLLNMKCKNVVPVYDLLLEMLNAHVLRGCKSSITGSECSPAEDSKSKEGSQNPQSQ

`CCCC(=O)OC(C)(C)Cc1ccccc1`: the Potency result in assay [1], in assay [2], in assay [3], in assay [4], in [5] and in assay [6] was “inactive” each time. In addition, the Potency entry in assay [7], in assay [8], in assay [9], in [10], in assay [11] and in assay [12] was “inactive” in each case. Also, in assay [14], the Potency entry was “inactive”. In addition, in assay [13], the molecule was classed as inactive.

`CC(CCc1ccccc1)NCC(O)c1ccc(O)c(C(N)=O)c1` (stereo not given): the Potency result in [1], in [15], in assay [5], in [6], in assay [7] and in assay [9] was “inactive” throughout. Also, the Potency result in assay [10], in assay [11] and in assay [12] was “inactive” in each case. The Potency in assay [4] was 27.3 µM (active); in [14], 43.3 µM (active). In addition, in assay [13], the call was inactive.

As for `CC(C)(c1cc(Br)c(OCC(Br)CBr)c(Br)c1)c1cc(Br)c(OCC(Br)CBr)c(Br)c1` (stereo not given), the Potency entry in [2], in assay [16], in assay [3], in [15], in assay [18] and in assay [4] was “inactive” each time. Further, the Potency result in assay [7], in assay [8], in assay [9], in [10], in assay [12] and in assay [14] was “inactive” throughout. The result in assay [17] and in [13] was inactive.

Consider `Cc1ccc(C)cc1`, for which the Potency entry in [2], in assay [16], in assay [15], in [4], in assay [5] and in [6] was “inactive” in each case. In addition, the Potency entry in assay [7], in assay [8], in assay [9], in [10], in assay [11] and in assay [12] was “inactive” throughout. Moreover, in assay [14], the Potency result is “inactive”. Besides, the result in assay [19] and in assay [13] was inactive.

On to `C=CC(=O)Nc1cc2c(Nc3ccc(F)c(Cl)c3)ncnc2cc1OCCCN1CCOCC1`, for which the Potency in assay [2] is 841 nM (active); in assay [16] it was 23.7 µM (active); in assay [18], 26.6 µM (active). In addition, the result in [19], in assay [17] and in assay [13] was inactive. Moreover, the Potency entry in [3], in assay [15], in assay [5], in [7], in assay [9] and in assay [10] was “inactive” each time. Besides, the Potency result in assay [12] is “inactive”.

With `O=C(O)c1cccc(C(F)(F)F)c1`, the Potency result in [2], in assay [16], in assay [3], in [15], in [18] and in assay [4] was “inactive” each time. The Potency result in assay [5], in assay [6], in [7], in [9] and in assay [10] was “inactive” each time. The molecule was classed as inactive in assay [17].

For `C=C(C)C(=O)OCCCCCCCCCC`, the Potency result in assay [2], in assay [16], in assay [3], in [15], in [18] and in assay [4] was “inactive” in each case. For the same molecule, the Potency result in assay [5], in assay [9], in [10], in [11] and in assay [12] was “inactive” each time. Besides, the outcome in assay [17] and in assay [13] was inactive.

For the molecule `Cc1c2ccccc2c(C)c2c1ccc1ccccc12`, the Potency in [2] was 53.9 µM (active) and 61.1 µM (active); in [16] it was 30.3 µM (active) and 27.3 µM (active); in [7], 27 µM (active) and 30.6 µM (active); in [14], 61.1 µM (active). For the same molecule, the result in [19], in assay [17] and in [13] was inactive. Further, the Potency result in assay [18], in [4], in [5], in [9] and in assay [12] was “inactive” throughout.
